GRK2 inh: inhibitors of human GRK2 displacing RNA aptamer; P25098; bead flow cytometry, FAM-aptamer displacement from GRK2; inhibition of aptamer binding, % at 10 µM; hit rate 0.59% among 330,000; AID 488847;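 active = inhibition of aptamer binding above 40%, roughly 3 SD of noise, on plates passing a quality check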;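 also: median bead fluorescence of bound FAM aptamer so fluorescent compounds give negative values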
ATG4B inhibitor: ATG4B (human) cysteine protease inhibition | Q9Y4P1 | ATG4B cleavage of LC3-PLA2, NBD-HPC fluorescence, 1 h | inhibition, % at 8.33 µM | hit rate 0.51% among 340,000; in the data active = inhibition above about 40%
Target sequence (Q9Y4P1 whole entry, looked up): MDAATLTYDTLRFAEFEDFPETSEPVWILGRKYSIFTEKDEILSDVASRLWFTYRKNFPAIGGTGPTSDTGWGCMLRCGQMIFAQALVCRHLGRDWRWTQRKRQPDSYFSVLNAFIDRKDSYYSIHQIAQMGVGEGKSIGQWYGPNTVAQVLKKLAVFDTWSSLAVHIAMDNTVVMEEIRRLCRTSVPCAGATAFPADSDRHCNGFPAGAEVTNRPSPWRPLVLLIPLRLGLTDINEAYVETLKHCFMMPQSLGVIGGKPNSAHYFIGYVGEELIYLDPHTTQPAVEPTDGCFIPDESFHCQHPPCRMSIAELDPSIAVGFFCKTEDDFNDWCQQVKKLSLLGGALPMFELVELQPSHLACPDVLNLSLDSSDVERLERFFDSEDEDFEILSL
CR mimetic SO: caloric restriction mimetics inhibiting age-related superoxide in yeast; hit rate 0.18% among 330,000; S. cerevisiae aged cells, superoxide DHE fluorescence; hits give low values; AID 2690; superoxide response (% of plate mean), % at 10 µM;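 active = superoxide response under a set limit, about three screen SD below normal, cut at about 65% in these data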;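 also: yeast aged for seven days with compound at 30 °C before DHE staining; 100% = average MFI of all compound-treated wells on the plate with controls excluded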
Efflux pump inh: antifungal efflux pump inhibition, Nile Red retention | S. cerevisiae Candida pump triplex | inhibition, % at 10 µM | hit rate 0.44% among 330,000;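 active = plate passing quality check with inhibition over a set limit, or well fluorescence over plate mean plus 4 SD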;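 also: Nile Red retained in pooled yeast measured as flow cytometry median fluorescence; 0% = buffer negative control and 100% = Enniatin B positive control; higher means more Nile Red kept so more efflux inhibition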
Superoxide pick: yeast aging superoxide inhibition, cherry pick confirmation; S. cerevisiae aging, superoxide DHE fluorescence; hits give low values; hit rate 1% among 850; AID 434994; shares compounds with CR mimetic SO; superoxide response (% of plate), % at 10 µM;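 active = superoxide signal below 65% of the plate average of sample wells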;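 also: cells aged with compound for 7 days at 30 degrees C before staining; 100% equals mean DHE fluorescence of all compound wells on the plate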
DHE counter: compound alters DHE oxidation or fluorescence in yeast. AID 435000. 850 tested, under 10 active. shares compounds with CR mimetic SO. fluorescence response, % at 10 µM. S. cerevisiae BY4741, flow cytometry; hits give low values;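 active = fluorescence response below 15%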;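 also: percent of the mean fluorescence averaged over all compound wells on the plate; lower means stronger quenching of DHE signal or ROS scavenging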
Active calls of the source: *; . = no result given. Only some compounds are listed: those with a hit (about 1.6% of all), similar ones and a draw of the others.

SMILES	GRK2 inh	ATG4B inhibitor	CR mimetic SO	Efflux pump inh	Superoxide pick	DHE counter
O=C(CN1CCN(c2ccccc2F)CC1)c1ccc2cc[nH]c2c1	5	1	63*	0	96	88
CC(C)c1cc(C(C)C)c(S(=O)(=O)NNC(=O)c2ccncc2)c(C(C)C)c1	0	4	122	0	.	.
O=C(CN1CCN(Cc2ccccc2)CC1)Nc1ccc(Br)cc1	0	1	82	0	.	.
CCc1cccc(C)c1NC(=O)c1ccoc1C	0	-5	64*	0	108	104
COc1ccc(-n2nc3c(c2NC(=O)C(C)Oc2ccccc2)CS(=O)(=O)C3)cc1 (configuration not stated)	3	-9	54*	0	117	114
Cc1ccc([C@@H]2CC=C(C(=O)O)[C@H](c3ccc(C(C)(C)C)cc3)N2S(=O)(=O)c2ccc(C)cc2)cc1	1	37	75	0	.	.
O=C(c1ccccc1)N1CCN(c2ccccc2F)CC1	2	-16	98	0	119	99
NC(=O)Nc1ccc(Nc2ccccc2)cc1	0	9	89	0	.	.
Cc1ccc(OCCCC(=O)ON=C(N)c2ccccc2C)cc1	0	17	102	0	.	.
CSc1ncc(Cl)c(C(=O)Nc2c(C)cccc2C)n1	1	0	106	0	108	105
CCOC(=O)c1cc(=O)n(Cc2ccccc2C)c2ccccc12	0	-5	61*	0	98	94
O=c1[nH]c2ccccc2cc1CN(Cc1cccnc1)S(=O)(=O)c1ccc(Cl)cc1	3	-9	65*	0	121	104
CCN(c1ccccc1)S(=O)(=O)c1ccc(C(=O)Nc2nnc(C3CC3)o2)cc1	3	-6	99	0	97	90
COc1ccc(C2CC(c3ccccc3)=NN2C(=O)COC(=O)/C=C/c2ccc(O)c(OC)c2)cc1 (configuration not stated)	1	1	98	0	.	.
O=C(c1ccccc1NS(=O)(=O)c1cccc(C(F)(F)F)c1)N1CCc2ccccc21	0	-5	101	0	.	.
O=C1c2ccccc2NC(c2ccc(Br)s2)N1O (configuration not stated)	1	2	110	0	.	.
CCC(C(=O)NCC1CCCO1)N(Cc1ccccc1)C(=O)CNS(=O)(=O)c1ccccc1 (configuration not stated)	1	-5	101	0	.	.
COc1ccc(N2CCN(C(=O)c3ccc(C)c(Cl)c3)CC2)cc1	1	5	83	0	94	99
OCCN(CCO)c1ccc(C(c2ccc(Cl)cc2)c2ccc(N(CCO)CCO)cc2Cl)c(Cl)c1	1	34	62*	0	95	97
COC(=O)c1[nH]c2ccc(Cl)cc2c1NC(=O)c1ccccc1[N+](=O)[O-]	3	-4	107	0	.	.
O=C(c1ccccc1Br)N1CCN(c2ccccc2)CC1	2	-1	98	0	107	95
CCNC(=O)N1c2ccc(OC)cc2C(C)=CC1(C)C	3	1	61*	0	110	112
CCN1CCN(c2ncnc3sc4c(c23)CCC(C)C4)CC1 (configuration not stated)	0	5	51*	0	99	91
CCN(C(=O)COC(=O)COc1ccccc1Cl)c1c(N)n(Cc2ccccc2)c(=O)[nH]c1=O	1	-7	82	0	.	.
CC(=O)Nc1cc2c(cc1NC(=O)Cn1nc(-c3ccccc3F)ccc1=O)OCCO2	0	-8	62*	0	100	110
SMILES	GRK2 inh	ATG4B inhibitor	CR mimetic SO	Efflux pump inh	Superoxide pick	DHE counter
O=C1CCCN1S(=O)(=O)c1ccccc1	3	-3	91	0	115	108
O=C(NN1C(=O)c2ccccc2C1=O)c1ccccc1[N+](=O)[O-]	2	-7	111	0	.	.
CCOC(=O)NC(=O)/C(C#N)=N/Nc1ccc(F)cc1	0	2	81	0	107	112
Cc1ccc(S(=O)(=O)N2CCCC2)cc1C(=O)O	3	12	111	0	92	93
CCSc1ncc(Cl)c(C(=O)Nc2ccccc2Cl)n1	3	-8	93	0	108	101
O=C1C(Cc2ccccc2)Nc2ncnc(N3CCOCC3)c2N1Cc1ccc(Cl)cc1 (configuration not stated)	0	-10	103	0	.	.
CCOc1cc(NS(=O)(=O)c2ccc(NC(C)=O)cc2)c(OCC)cc1NC(=O)c1cccs1	1	-8	99	0	.	.
COc1cc(NC(=O)CSc2ccc(-c3ccccn3)nn2)cc(OC)c1	0	-12	101	0	102	124
Cc1cc(C)c(C)c(S(=O)(=O)Nc2ccccc2C(=O)NN2CCOCC2)c1C	3	0	92	0	.	.
Cc1ccc2c(c1)C=CC(C)(C)S2=O (configuration not stated)	0	-2	64*	0	97	112
Cc1cccc(C)c1NC(=O)CNC(=O)c1ccc(N2CCCC2)c([N+](=O)[O-])c1	0	-5	97	0	.	.
CCN(CC(=O)Nc1ccccc1C(F)(F)F)C(=O)Cc1ccccc1	4	8	83	0	.	.
N#Cc1ccc(N2CCN(C(=O)c3cccc(F)c3)CC2)c(F)c1	0	-2	109	0	99	102
O=C(O)C1Sc2[nH]c(=O)sc2C2c3ccc(O)cc3OC(=O)C12 (configuration not stated)	15	-5	104	0	.	.
CCOC(=O)c1nn2c(C(F)(F)F)cc(-c3ccc(OC)cc3)nc2c1Br	5	3	110	1	.	.
CCN(CC)S(=O)(=O)c1ccc(N2CCCC2)c(NC(=O)Cc2cc(OC)c(OC)c(OC)c2)c1	0	-3	102	0	108	102
O=c1c2ccc(Cl)cc2nc(-c2ccc([N+](=O)[O-])cc2)n1O	0	-5	54*	0	87	90
CC(=O)Nc1ccc(NS(=O)(=O)c2ccccc2)cc1	0	-6	97	0	104	88
Clc1cccc(-c2ccc(C=Nc3ccc(N4CCOCC4)cc3)o2)c1	1	-1	53*	0	93	96
CN(C)S(=O)(=O)N1CCN(c2cccc(Cl)c2)CC1	1	2	64*	0	109	89
Cc1cccc(C)c1OCCNC(=O)CCC(=O)c1ccccc1	0	5	102	0	.	.
CCCCN1C(=N)N([C@@H](CCC)CN2CCC[C@H]2CN2C(N)=NC[C@H]2C(C)C)C[C@H]1[C@H](C)CC	100*	2	118	0	.	.
CNC(=O)c1c(NC(=O)c2ccc(S(=O)(=O)N(C)c3ccccc3)cc2)sc2c1CCN(C(C)C)C2	0	-10	54*	0	92	97
N=c1oc2cc(O)ccc2cc1C(=O)Nc1ccc(Cl)cc1	3	-11	50*	0	96	65

Screens as filed in PubChem BioAssay.
